# The campaign covered roughly 53,000 compounds. About 900 (1.7%) showed an effect of 50% or more. For the sample, strong results were picked, then their nearest neighbours and some compounds at random.
# System: Mycobacterium tuberculosis
# Assay: Cornell - Phenotypic assay to identify agents that inhibit growth of Mycobacterium tuberculosis
# Type: functional
# Set-up: scale not given: direction of the effect not stated beside the values
# Details: 10 mM as filed; unlikely as a test dose
row,SMILES,Percent Effect [%]
1,O=C(c1ccncc1F)N1CCc2ncnc(-c3ccncc3)c2CC1,-7.007
2,COc1ccc(N2CCN(C(=O)C3CN(C)C(=O)N3)CC2(C)C)cc1 (centres undefined),2.102
3,Cc1ncsc1CN1C[C@@H]2COC[C@]2(C(=O)NCc2ccccn2)C1.O=C(O)C(F)(F)F.O=C(O)C(F)(F)F,34.64
4,Cc1nc(C)n(CC(=O)N2CCCC(c3cc4ccccc4cn3)C2)n1 (centres undefined),-16.13
5,CCC(CO)NCc1ccc(-c2ccc(F)c(Cl)c2)o1.Cl (centres undefined),48.48
6,Cc1ccc(C2CSCCN2C(=O)c2cc(C(N)=O)cs2)o1 (centres undefined),23.87
7,CN(C)c1nccnc1C1CCN(c2cnccn2)CC1,17.38
8,COc1ccc(CN(C)C(=O)NCc2c(C)cc(C)nc2OC)cc1,-10.68
9,c1ccc2oc(CN3CCCCC3Cn3cncn3)nc2c1 (centres undefined),10.3
10,Cc1noc(NC(=O)c2ccc(Br)o2)n1,16.32
11,c1cc(CN2CCCCC2c2ccc(Nc3cnccn3)nc2)ccn1 (centres undefined),73.82
12,O=C(CS(=O)(=O)Cc1cc(Cl)c2c(c1)OCO2)N1CCCCCC1,-3.371
13,CNC(=O)c1cn2cc(-c3ccccc3Cl)n(CC3CC3)c(=O)c2n1,16.32
14,CCC(CO)NCc1ccc(-c2ccccc2)o1.Cl (centres undefined),5.639
15,Fc1cccc(N2CCCC3(CN(Cc4ccco4)CCO3)C2)c1.O=C(O)C(F)(F)F.O=C(O)C(F)(F)F (centres undefined),14.41
16,c1csc(N2CCCN(c3ncnc4sccc34)CC2)n1,9.712
17,CCc1nnc(Nc2cc(C)nc(C3CCN(c4ccncn4)C3)n2)s1 (centres undefined),-19.2
18,CC(=O)N(Cc1noc(C2CC2)n1)C1CCN(CC2CCOCC2)C1 (centres undefined),-29.12
19,CNc1ccc(C2CN(c3nc(C)cc(C)n3)CCO2)nc1 (centres undefined),51.49
20,CCS(=O)(=O)Nc1ccn(Cc2cccc(F)c2)n1,-38.51
21,CCCN(CC1CC1)C(=O)Cn1ccccc1=O,23.77
22,CS(=O)(=O)N1CCN(Cc2ccc(F)cc2Br)CC1,31.68
23,COc1ccc(OCc2cc(C(=O)N3C[C@@H](C)O[C@@H](C)C3)n[nH]2)c(Cl)c1,4.963
24,COc1ccc(-n2ccc(CNCc3ccc(OC)c(O)c3)n2)cc1,31.15
25,O=C(C[S+]([O-])Cc1cccc(Cl)c1)NC1CCCC1 (centres undefined),37.46

row,SMILES,Percent Effect [%]
1,Cc1nn(C)cc1C(=O)Nc1cccc(CN2CCC(CO)CC2)c1,-50.57
2,COc1cccc(CNC(=O)CN2CCCC(Cn3cncn3)C2)c1 (centres undefined),-43.6
3,Cc1nonc1OCCNC(=O)COc1ccc(Cl)cc1Cl,17.56
4,NC(=O)c1cnc(NC2CCN(c3ccccc3)CC2)c(Cl)c1,48.08
5,CN(C)C(=O)C1CN(c2ccncn2)CCN(C2CCOCC2)C1 (centres undefined),-28.59
6,Cc1cccc(NC(=O)[C@@H]2CCCN2Cc2ccc(C#N)cc2F)n1,12.34
7,COCCCNC(=O)C(C)n1nc(-c2ccco2)cc(N)c1=O (centres undefined),37.24
8,CC(C)NC(=O)C(C)NC(=O)N1CCN(c2ccc(Cl)cc2)CC1 (centres undefined),-27.07
9,O=C(c1ccc[nH]1)N1CCOCC2(C1)CN(c1ccccc1)C(=O)CO2 (centres undefined),34.74
10,CNC(=O)N1CCc2nc(C(=O)NCc3cccc(OC)c3)sc2CC1,-3.356
11,Cc1cc(C(=O)Nc2n[nH]c(C3CC3)n2)c2c(C)nn(C)c2n1,11.85
12,c1ccc(CN2CCC(Nc3ncnc4c3CCNCC4)C2)cc1 (centres undefined),21.59
13,CCCc1ccc(CN2CCC3(CCC(=O)N(CCO)C3)CC2)o1,9.804
14,Cc1csc(C2(NCc3csc(C4CC4)n3)CCCC2)n1,19.76
15,COc1ccccc1C1CC(=O)Nc2nc(N3CCCCC3)sc21 (centres undefined),102.8
16,CC(C)(C)Oc1ccc(NCC(=O)NCc2ccco2)cc1,108
17,O=C(O)C(F)(F)F.O=C([C@@H]1CCO[C@@H]2CCN(Cc3ccsc3)C[C@@H]21)N1CCCC1,13.31
18,O=C(O)C(F)(F)F.O=C(O)C(F)(F)F.O=C(c1ccc(F)cc1)N1CCN2C[C@H](OCc3cccnc3)C[C@H]2C1,19.5
19,COc1ccc(C2CN(c3ncccn3)CCN2C(C)=O)cc1 (centres undefined),-24.16
20,CNC(=O)NC(=O)CN(C)C(c1cccnc1)c1ccc(F)cc1F (centres undefined),14.91
21,Cc1nn(CC(C)C)c(N(C)C)c1CNCc1cccnc1N(C)C,34.46
22,COCCNc1nc(-n2nc(C)cc2C)nc2sc3c(c12)CCCC3,-12.48
23,CCOC(C)c1nc(Cn2cccn2)cs1 (centres undefined),9.263
24,O=C(COc1ccc2c(c1)CCC2)N1CCCC(n2cccn2)C1 (centres undefined),-23.81
25,COc1ccc(CN(C)[C@@H]2CN(C(=O)c3cccnc3)C[C@H]2O)cc1,29.94

row,SMILES,Percent Effect [%]
1,Cn1ccc2ccc(C(=O)NC3CCOC(C)(C)C3)cc21 (centres undefined),33.83
2,CCN(CC1CCCO1)C(=O)Nc1ccc(OC)c(C)c1 (centres undefined),29.95
3,O=C(c1cnco1)N1CCC(Cc2cccc3ncccc23)CC1,-21.16
4,O=C(N1CCCC1)N1C[C@@H](OCc2cccnc2)[C@H]2OCCC[C@H]21.O=C(O)C(F)(F)F,12.95
5,O=C(CN1CC(c2nc(C3CC3)no2)C1)N1CCOCC1.O=C(O)C(=O)O,59.8
6,Cn1cc(-c2csc(N3CCCCCC3)n2)cn1,18.17
7,O=C(c1n[nH]c(=O)c2ccccc12)N1CCCCC1c1ccn[nH]1 (centres undefined),-33.63
8,CCOCc1cnc2n1CCN(C(=O)c1cccc3c1OCCO3)C2C (centres undefined),-10.91
9,CC(C)c1ncc(CN2CCCC2c2[nH]ncc2C(=O)N(C)C)cn1 (centres undefined),-22.16
10,O=C1CCC(c2nc(C3CCN(C(=O)Cc4cccs4)CC3)no2)N1 (centres undefined),57.39
11,COC1CCN(C(=O)c2c(Cl)c3ccccc3n2C)CC1,49.28
12,c1ccc(CCN2CC(n3cccn3)C2)nc1,-9.048
13,O[C@@H]1CN(Cc2cc(Cl)cc3cccnc23)C[C@@H]1O,5.63
14,O=C(CSC1CCc2ccccc2NC1=O)NCCc1ccc(O)cc1 (centres undefined),-13.35
15,CC(=O)N[C@@H]1CN(Cc2cccs2)C[C@H]1c1ccc(C)o1,10.2
16,C1CC(CN2C[C@H]3CC[C@@H]2CN(Cc2noc(C4CCCC4)n2)C3)C1,50.34
17,Cc1nn(C)cc1C(=O)NCc1csc(C2CC2)n1,0.3942
18,CN1CCN(c2ncccc2N)CC1,-43.88
19,CCS(=O)(=O)Nc1cnn(Cc2cccc(C)c2)c1,56.26
20,Cc1cnn(C2CCCN(C(=O)CCc3cnn(C)c3)C2)c1 (centres undefined),-9.516
21,COCCO[C@H]1CCN(C(=O)c2cccnc2)[C@H]1Cc1cnn(C)c1.O=C(O)C(F)(F)F,12.42
22,O=C(O)CC(O)(CC(=O)O)C(=O)O.O[C@@]1(c2ccccn2)CC[C@H]2CN(Cc3cccc(Cl)c3Cl)C[C@H]21,3.215
23,O=C(O)c1cc(-c2ccn(CC3CC3)n2)n2ccccc12,99.83
24,COc1cccc(CN(C)C(=O)CCC(=O)c2ccccc2)c1OC,8.094
25,Nc1ccnc(-c2cc(NC3CCNCC3)nc3[nH]ccc23)c1,11.63

row,SMILES,Percent Effect [%]
1,Cn1cc(NC(=O)N2CCC(CN3CCCC3)CC2)ccc1=O,1.194
2,COc1ccc(CNC(=O)CNc2cc3c(cc2Cl)OCCCO3)cc1,53.68
3,Cc1ccc(CN2CCc3nnc(CN4CCCC4=O)n3CC2)s1.O=C(O)C(F)(F)F,32.68
4,N#Cc1cccc(OCCN2CCNC(=O)C2c2cccs2)c1 (centres undefined),15.41
5,N#Cc1ccc(S(=O)(=O)Nc2ccccc2C#N)cn1,63.63
6,Cc1cnc(N2C[C@@H]3CN(C4CCOC4)CCC[C@]3(C(=O)O)C2)nc1.O=C(O)C(F)(F)F (some centres undefined),13.6
7,Cn1ccnc1CNC1CCCOc2c1ccc1ccccc21 (centres undefined),21.15
8,COCCCNC(=O)N1CCN(C(=O)c2nsc3ccccc23)CC1,12.5
9,CCN(CC1CCCO1)C(=O)Nc1cc(OC)c(OC)cc1C (centres undefined),69.91
10,CC(C)C1SCC(=O)Nc2c1cnn2C(C)C (centres undefined),18.65
11,Cc1oncc1C(=O)N1CCOCC2(CCN(c3ccccn3)C2)C1.O=C(O)C(F)(F)F (centres undefined),-11.19
12,O=S(=O)(Nc1cnc(N2CCCC2)nc1)c1ccc(F)cc1F,-10.3
13,Cl.O=C(NCCn1nc(C2CCNC2)c2cccnc21)C1CC1 (centres undefined),-8.257
14,CC1CCCN(C(=O)c2ccc(-c3ccco3)o2)C1 (centres undefined),79.8
15,Cc1nc(N)cc(C2(C)CCCNC2)n1 (centres undefined),52.22
16,Cc1cnn(C2CN(Cc3nnc(Cc4ccccc4)o3)C2)c1,75.37
17,FC1(F)CCN(Cc2ccncc2)CC12CCN(c1cccnc1)C2.O=C(O)C(F)(F)F.O=C(O)C(F)(F)F.O=C(O)C(F)(F)F (centres undefined),6.416
18,COc1ccc(C2CN(c3cc(C)ncn3)CCN2C(C)=O)cc1 (centres undefined),-53.77
19,Cc1c(CN2CCOCC2)c(O)n(CCc2ccccc2)c(=O)c1C#N,66.79
20,c1cncc(CNCCc2cccs2)c1,34.29
21,CC(C)N(C)Cc1n[nH]c2c1CCN(C(=O)c1ccc[nH]1)C2.O=C(O)C(F)(F)F,-20.42
22,C[C@@H]1CN(c2nc3c(cc2C(N)=O)CCC3)CC[C@@]1(O)C1CCC1,6.158
23,COc1ccc2c(c1)C(=O)N(C)C1(CCN(C(=O)OC(C)(C)C)CC1)N2,105.8
24,CC(=O)c1c(C)nn(CC(=O)Nc2ccc(Br)cc2)c1C,109.5
